Assay results: PubChem BioAssay (EPA / NIEHS)
Several values for one entry are separate records, joined by “and”; a condition that tells them apart may be missing. Equal entries are not always repeated. Activity calls are given as the source filed them. The calls were made as follows: active = hit-call score of the fitted dose curve at least 0.9, where 1 is the maximum; inactive = score below 0.9.

System: not listed separately
Assay: CCTE_Padilla_ZF_Score.Any: CCTE's 144 Hour Post-fertilization zebrafish Assay Score for Any Mortality or Malformation, Padilla Lab (AID 2284416)
Outline: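 Wild-type zebrafish embryos with chorions, one per well in 10% Hanks' from 6–8 hpf, dosed in sealed plates at 26 C, 14:10 h light:dark; rinsed at 5 dpf; blinded scoring at 6 dpf for death or malformation, versus DMSO.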
With O=C(O)CCC(F)(C(F)(F)F)C(F)(F)F the outcome was “inactive”. With O=C(O)C(F)(F)C(F)(F)C(F)(F)C(F)(F)C(F)(F)C(F)(F)F the AC50 was 98900 nM (active). For O=C(O)C(F)(F)C(F)(F)C(F)(F)C(F)(F)C(F)(F)C(F)(F)C(F)(F)C(F)(F)C(F)(F)C(F)(F)F, the AC50 was 3350 nM (active).

System: TTR (gene 7276)
Assay: CCTE_GLTED_hTTR_0.125uM: CCTE's human Transthyretin (hTTR) Inhibition Assay, with 0.125uM TTR, Great Lakes Toxicology and Ecology Division (GLTED) Lab (AID 2284431);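 also: hits lower the fluorescence signal relative to DMSO baseline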
Outline: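 Cell-free displacement of the fluorescent probe ANSA from human TTR (0.125uM) after 2 h incubation with test chemical. Fluorescence read at 380 nm excitation/475 nm emission; loss of signal fitted relative to DMSO baseline.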
For COP(=O)(OC)O/C(=C\Cl)c1cc(Cl)c(Cl)cc1Cl, the AC50 was 1.18 µM (active). For Oc1ccc(-c2ccccc2)cc1, the AC50 was 2.83 µM (active). With CC(C)(C)CC(C)(C)c1ccc(O)cc1 the AC50 was 13.1 µM (active). In the case of CCC(C)(C)c1ccc(O)c(C(C)(C)CC)c1, the AC50 was 3.18 µM (active). For COc1cc(-c2ccc(N)c(OC)c2)ccc1N, the AC50 was 104 nM (active) and 2.64 µM (active). With O=C(O)C(F)(F)C(F)(F)C(F)(F)C(F)(F)C(F)(F)C(F)(F)F the AC50 was 0.236 µM (active). In the case of CCCCCCCCc1ccc(O)cc1, the AC50 was 1.2 µM (active). With CCOP(=S)(OCC)Oc1nc(Cl)c(Cl)cc1Cl the AC50 was 0.376 µM (active). In the case of O=[N+]([O-])c1ccc(O)c([N+](=O)[O-])c1, the AC50 was 0.155 µM (active). With O=C(O)C(F)(F)C(F)(F)C(F)(F)C(F)(F)C(F)(F)C(F)(F)C(F)(F)C(F)(F)C(F)(F)C(F)(F)F the AC50 was 0.783 µM (active). For CC(C)(c1ccccc1)c1ccc(O)c(C(C)(C)c2ccccc2)c1, the AC50 was 0.241 µM (active). In the case of COP(=S)(OC)Oc1ccc(Sc2ccc(OP(=S)(OC)OC)cc2)cc1, the AC50 was 0.537 µM (active). For ClC(Cl)=C(Cl)C(Cl)=C(Cl)Cl, the AC50 was 9.92 µM (active). With CCOP(=S)(OCC)SCSP(=S)(OCC)OCC the AC50 was 1.57 µM (active). With O=C1C(Cl)=C(Cl)C(=O)c2ccccc21 the AC50 was 3.67 µM (active).
